Results taken from the supplement of paper PMC11001985.

The targets below were run with C#CCNC(=O)CCSSCCC(=O)NCCc1ccc(C=O)c(C=O)c1 (assay: lysine labeling ratio R10:1 (500 µM / 50 µM probe), SILAC-ABPP in living cells; higher = lower intrinsic lysine reactivity toward the probe, active = 2 or less). Details: HeLa; probe concentrations 500 vs 50 µM.
How it was run: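 Living SILAC light and heavy HeLa cells in PBS at room temperature were treated with an alkyne-tagged, disulfide-linked lysine probe at 50 µM or 500 µM, with forward and reverse label swaps. The mixed lysates were clicked to biotin-azide, digested with trypsin, captured on neutravidin, released with DTT, alkylated and run by LC-MS/MS on a TIMS-TOF Pro. R for each lysine is the filtered median high-probe/low-probe MS1 peptide ratio, taken again as the median over forward and reverse replicates. Any value above 20 is set to 20.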

Chain of UniProt Q16363 (Q16363 whole entry): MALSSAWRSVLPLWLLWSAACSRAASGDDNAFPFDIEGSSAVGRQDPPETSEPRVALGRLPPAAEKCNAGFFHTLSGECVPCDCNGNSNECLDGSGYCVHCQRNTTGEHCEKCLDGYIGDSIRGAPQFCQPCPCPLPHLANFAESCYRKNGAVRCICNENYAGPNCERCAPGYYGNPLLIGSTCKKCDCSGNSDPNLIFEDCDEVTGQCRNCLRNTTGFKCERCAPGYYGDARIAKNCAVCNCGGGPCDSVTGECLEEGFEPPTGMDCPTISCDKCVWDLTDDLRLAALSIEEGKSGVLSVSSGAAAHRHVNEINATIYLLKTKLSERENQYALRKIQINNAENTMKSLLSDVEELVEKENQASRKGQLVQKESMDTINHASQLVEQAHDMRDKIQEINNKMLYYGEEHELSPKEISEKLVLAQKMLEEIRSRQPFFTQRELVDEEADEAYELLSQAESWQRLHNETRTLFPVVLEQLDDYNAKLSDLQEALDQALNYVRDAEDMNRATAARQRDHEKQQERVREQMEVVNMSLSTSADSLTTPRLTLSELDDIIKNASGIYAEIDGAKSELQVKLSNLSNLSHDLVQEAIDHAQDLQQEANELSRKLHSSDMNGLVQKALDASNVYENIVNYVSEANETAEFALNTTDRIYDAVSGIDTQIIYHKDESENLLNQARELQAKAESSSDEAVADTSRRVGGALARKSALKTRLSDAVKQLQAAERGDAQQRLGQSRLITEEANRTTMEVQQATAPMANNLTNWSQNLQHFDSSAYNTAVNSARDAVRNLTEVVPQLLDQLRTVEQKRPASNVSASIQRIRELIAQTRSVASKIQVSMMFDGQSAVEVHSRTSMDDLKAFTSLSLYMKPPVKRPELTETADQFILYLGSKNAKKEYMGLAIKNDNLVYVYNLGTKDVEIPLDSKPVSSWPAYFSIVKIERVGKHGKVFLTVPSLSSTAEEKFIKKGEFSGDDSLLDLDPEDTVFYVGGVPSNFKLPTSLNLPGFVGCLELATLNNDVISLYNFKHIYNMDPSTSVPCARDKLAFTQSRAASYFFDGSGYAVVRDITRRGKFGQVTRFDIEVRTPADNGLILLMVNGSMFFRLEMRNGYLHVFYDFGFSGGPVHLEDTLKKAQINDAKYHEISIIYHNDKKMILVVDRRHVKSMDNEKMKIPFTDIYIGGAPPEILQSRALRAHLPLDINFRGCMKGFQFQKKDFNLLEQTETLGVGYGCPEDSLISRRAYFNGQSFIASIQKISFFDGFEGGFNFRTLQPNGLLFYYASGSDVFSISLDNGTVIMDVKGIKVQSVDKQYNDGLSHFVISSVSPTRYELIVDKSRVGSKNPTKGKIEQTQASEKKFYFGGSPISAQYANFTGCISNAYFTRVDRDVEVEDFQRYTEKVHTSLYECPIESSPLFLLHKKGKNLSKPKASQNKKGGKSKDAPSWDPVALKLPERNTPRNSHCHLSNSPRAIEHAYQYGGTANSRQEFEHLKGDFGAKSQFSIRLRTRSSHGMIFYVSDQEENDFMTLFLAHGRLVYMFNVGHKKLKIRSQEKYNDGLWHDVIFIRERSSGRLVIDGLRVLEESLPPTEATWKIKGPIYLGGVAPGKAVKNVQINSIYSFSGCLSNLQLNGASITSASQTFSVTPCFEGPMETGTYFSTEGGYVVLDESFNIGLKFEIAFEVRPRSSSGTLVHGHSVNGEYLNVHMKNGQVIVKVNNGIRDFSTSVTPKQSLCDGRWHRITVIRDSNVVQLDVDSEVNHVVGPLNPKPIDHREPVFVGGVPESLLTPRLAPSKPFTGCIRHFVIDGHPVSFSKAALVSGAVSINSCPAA
Chain of UniProt Q9P0L0 (Q9P0L0 whole entry): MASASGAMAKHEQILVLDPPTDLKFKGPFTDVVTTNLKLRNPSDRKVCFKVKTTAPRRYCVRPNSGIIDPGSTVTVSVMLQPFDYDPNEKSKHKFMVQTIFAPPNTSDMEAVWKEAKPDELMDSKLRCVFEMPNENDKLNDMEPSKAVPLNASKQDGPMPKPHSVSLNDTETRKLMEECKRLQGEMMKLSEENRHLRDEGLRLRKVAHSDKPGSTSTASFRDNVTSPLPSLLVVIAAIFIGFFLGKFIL
Chain of UniProt Q13813 (Q13813 whole entry): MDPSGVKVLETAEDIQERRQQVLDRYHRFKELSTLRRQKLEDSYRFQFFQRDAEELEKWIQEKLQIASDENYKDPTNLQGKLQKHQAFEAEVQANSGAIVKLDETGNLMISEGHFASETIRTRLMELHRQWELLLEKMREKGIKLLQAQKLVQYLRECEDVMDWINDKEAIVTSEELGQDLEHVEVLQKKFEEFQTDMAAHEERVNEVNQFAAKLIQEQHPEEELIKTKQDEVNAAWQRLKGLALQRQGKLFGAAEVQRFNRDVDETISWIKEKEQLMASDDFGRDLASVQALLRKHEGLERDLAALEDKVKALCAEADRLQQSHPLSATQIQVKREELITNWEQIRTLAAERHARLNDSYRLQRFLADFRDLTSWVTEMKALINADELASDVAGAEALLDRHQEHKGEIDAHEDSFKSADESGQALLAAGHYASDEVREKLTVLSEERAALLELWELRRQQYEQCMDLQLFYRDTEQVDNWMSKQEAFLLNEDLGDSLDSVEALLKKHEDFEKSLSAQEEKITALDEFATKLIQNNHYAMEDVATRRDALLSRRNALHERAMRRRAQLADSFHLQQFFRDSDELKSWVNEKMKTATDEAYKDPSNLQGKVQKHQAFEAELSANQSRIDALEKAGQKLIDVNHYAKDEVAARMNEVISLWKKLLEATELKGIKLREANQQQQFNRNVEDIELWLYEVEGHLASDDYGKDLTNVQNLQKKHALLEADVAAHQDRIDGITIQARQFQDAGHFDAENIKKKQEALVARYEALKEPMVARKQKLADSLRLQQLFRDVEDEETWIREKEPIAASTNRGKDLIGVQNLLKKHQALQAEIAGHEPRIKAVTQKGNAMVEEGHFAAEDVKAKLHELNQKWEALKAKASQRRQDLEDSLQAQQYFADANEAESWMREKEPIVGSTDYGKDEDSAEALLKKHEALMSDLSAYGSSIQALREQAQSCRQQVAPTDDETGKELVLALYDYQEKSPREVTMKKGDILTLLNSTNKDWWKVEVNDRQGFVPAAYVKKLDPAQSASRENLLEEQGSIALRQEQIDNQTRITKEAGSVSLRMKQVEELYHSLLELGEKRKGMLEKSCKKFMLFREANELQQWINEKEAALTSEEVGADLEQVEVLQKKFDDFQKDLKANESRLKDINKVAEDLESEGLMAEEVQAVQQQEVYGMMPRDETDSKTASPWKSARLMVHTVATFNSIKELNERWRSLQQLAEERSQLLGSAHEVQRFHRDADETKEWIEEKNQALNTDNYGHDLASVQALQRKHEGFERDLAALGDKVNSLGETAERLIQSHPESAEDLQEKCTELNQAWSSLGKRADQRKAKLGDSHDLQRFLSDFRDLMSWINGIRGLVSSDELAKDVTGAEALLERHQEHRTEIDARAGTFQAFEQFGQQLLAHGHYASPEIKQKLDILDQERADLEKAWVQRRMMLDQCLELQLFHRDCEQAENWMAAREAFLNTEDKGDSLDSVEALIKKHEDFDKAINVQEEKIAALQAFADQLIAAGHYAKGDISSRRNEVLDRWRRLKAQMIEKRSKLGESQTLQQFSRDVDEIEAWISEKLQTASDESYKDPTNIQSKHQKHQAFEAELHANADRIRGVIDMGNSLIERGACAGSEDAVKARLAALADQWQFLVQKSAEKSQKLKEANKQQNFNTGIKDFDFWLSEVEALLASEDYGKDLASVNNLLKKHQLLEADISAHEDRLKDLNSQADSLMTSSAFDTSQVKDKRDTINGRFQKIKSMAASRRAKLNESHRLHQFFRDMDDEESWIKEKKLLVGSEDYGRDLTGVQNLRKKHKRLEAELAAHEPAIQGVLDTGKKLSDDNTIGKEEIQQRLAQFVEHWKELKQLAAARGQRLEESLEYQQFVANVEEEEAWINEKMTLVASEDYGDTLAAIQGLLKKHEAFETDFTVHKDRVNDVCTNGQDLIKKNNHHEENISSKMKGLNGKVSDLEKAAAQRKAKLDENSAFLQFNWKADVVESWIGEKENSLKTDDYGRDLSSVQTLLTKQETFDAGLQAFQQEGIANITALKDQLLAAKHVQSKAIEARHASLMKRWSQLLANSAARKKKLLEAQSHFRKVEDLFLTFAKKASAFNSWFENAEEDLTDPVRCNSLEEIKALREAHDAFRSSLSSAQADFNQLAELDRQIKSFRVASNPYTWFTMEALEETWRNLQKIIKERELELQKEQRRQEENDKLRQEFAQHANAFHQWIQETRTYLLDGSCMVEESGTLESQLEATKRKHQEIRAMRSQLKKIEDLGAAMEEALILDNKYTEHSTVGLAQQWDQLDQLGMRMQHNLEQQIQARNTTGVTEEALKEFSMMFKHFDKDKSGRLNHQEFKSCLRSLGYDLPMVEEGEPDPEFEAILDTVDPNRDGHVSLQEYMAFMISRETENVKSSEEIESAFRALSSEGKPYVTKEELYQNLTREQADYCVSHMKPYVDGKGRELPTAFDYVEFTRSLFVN
Chain of UniProt Q9HB71 (Q9HB71 whole entry): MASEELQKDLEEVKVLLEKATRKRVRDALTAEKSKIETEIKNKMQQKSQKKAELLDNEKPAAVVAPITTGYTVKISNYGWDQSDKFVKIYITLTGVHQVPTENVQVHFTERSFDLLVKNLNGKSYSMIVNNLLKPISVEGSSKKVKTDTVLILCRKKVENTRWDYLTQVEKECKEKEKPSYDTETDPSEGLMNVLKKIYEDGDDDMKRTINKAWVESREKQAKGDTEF
Chain of UniProt Q9BVK6 (Q9BVK6 whole entry): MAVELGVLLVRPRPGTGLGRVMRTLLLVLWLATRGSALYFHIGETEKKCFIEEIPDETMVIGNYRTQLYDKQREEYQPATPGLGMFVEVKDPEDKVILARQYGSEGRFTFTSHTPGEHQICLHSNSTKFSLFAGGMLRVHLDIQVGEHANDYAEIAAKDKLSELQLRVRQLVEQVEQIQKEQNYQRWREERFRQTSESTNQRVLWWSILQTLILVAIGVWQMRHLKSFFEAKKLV

Lysine labeling ratio R10:1, active:
UniProt Q16363 (lysine site: K717) 0.58
EZR (lysine site: K64) (UniProt P15311) 0.907
A2M (lysine site: K115) (UniProt P01023) 0.757
PGK1 (lysine site: K146) (UniProt P00558) 1.57
RDX (lysine site: K371) (UniProt P35241) 1.33
VAPA (lysine site: K188) (UniProt Q9P0L0) 1.99
RTN4 (lysine site: K1104) (UniProt Q9NQC3) 1.32
ASPH (lysine site: K609) (UniProt Q12797) 1.47
UniProt P14618 (lysine site: K66) 1.62
UniProt Q99653 (lysine site: K188) 1.18
EEF1G (lysine site: K243) (UniProt P26641) 1.4
MSLN (lysine site: K307) (UniProt Q13421) 1.74
TFRC (lysine site: K358) (UniProt P02786) 1.48
CACYBP (lysine site: K212) (UniProt Q9HB71) 1.91
DNAJA3 (lysine site: K391) (UniProt Q96EY1) 1.5
SYNE2 (lysine site: K1618) (UniProt Q8WXH0) 1.41

Lysine labeling ratio R10:1, inactive:
CCT8 (lysine site: K318) (UniProt P50990) 2.44
CDV3 (lysine site: K15) (UniProt Q9UKY7) 2.4
SPTAN1 (lysine site: K190) (UniProt Q13813) 4.11
EPHA7 (lysine site: K272) (UniProt Q15375) 2.33
UniProt P41250 (lysine site: K646) 2.94
TMEM109 (lysine site: K215) (UniProt Q9BVC6) 3.67
UniProt P23352 (lysine site: K279) 3.78
DDX5 (lysine site: K207) (UniProt P17844) 4.37
EIF3I (lysine site: K2) (UniProt Q13347) 2.67
CELSR2 (lysine site: K2183) (UniProt Q9HCU4) 4.05
SLC4A7 (lysine site: K890) (UniProt Q9Y6M7) 4.29
PTGFRN (lysine site: K632) (UniProt Q9P2B2) 11.6
VAPA (lysine site: K205) (UniProt Q9P0L0) 7.76
UniProt P04439 (lysine site: K92) 3.31
TMED9 (lysine site: K95) (UniProt Q9BVK6) 4.55
FLNA (lysine site: K2025) (UniProt P21333) 3.25
ULBP2 (lysine site: K116) (UniProt Q9BZM5) 5.14
UniProt Q15149 (lysine site: K810) 2.16
EGFR (lysine site: K293) (UniProt P00533) 3.59
UniProt Q16363 (lysine site: K1723) 2.13
L1CAM (lysine site: K230) (UniProt P32004) 5.86
ATP1B1 (lysine site: K134) (UniProt P05026) 6.75
HNRNPA1 (lysine site: K113) (UniProt P09651) 4.81
CRIM1 (lysine site: K171) (UniProt Q9NZV1) 2.01
